# For some assays here: Entries with a potency or affinity are not part of this list.
# Columns and labels:
# Parameters in all cases: scale not given: direction of the effect not stated beside the values
# [1] = target: Protein translocase subunit SecA (Escherichia coli (strain K12)) (UniProt P10408); assay: Assay to Identify E. coli SecA ATPase Inhibitors; assay type: functional; conditions: 30 µM
# [2] = target: T1, Ubiquitin-activating enzyme e1, putative (Leishmania donovani (strain BPK282A1)) (UniProt E9BSI1); assay: Leishmania donovani Ubiquitin Activating Enzyme (LdE1); assay type: functional; conditions: 30 µM
# T1 sequence (whole entry): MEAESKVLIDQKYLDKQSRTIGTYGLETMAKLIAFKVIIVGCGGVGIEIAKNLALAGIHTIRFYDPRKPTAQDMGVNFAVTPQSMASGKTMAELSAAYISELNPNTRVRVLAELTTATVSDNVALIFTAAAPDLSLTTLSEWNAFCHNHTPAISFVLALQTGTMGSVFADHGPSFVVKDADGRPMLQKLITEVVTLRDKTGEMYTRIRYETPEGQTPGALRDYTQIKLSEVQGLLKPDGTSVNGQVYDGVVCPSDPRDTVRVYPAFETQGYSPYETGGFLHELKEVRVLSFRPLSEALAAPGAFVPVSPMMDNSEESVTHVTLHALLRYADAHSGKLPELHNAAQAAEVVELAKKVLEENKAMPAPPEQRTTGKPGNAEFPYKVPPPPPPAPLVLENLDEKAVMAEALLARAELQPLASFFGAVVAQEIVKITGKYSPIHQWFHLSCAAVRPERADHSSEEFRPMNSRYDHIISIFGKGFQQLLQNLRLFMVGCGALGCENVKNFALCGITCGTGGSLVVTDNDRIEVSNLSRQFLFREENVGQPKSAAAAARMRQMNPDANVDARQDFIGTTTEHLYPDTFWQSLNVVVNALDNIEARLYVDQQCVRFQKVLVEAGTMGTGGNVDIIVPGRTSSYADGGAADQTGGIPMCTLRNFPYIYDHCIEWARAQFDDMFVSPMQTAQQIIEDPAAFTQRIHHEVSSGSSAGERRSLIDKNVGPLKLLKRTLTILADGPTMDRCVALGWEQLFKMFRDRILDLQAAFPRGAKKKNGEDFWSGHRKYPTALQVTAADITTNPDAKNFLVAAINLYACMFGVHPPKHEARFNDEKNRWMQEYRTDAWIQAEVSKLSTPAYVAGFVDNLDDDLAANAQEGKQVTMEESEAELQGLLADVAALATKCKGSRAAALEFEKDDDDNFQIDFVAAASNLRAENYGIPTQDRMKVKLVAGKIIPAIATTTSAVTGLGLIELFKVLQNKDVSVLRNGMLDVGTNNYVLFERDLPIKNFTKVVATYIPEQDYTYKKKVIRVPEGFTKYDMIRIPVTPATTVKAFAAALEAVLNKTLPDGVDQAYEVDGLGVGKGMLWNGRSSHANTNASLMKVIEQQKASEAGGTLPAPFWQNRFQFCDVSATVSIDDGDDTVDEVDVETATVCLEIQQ
# [3] = target: AMP-activated protein kinase, AMPK (Homo sapiens) (UniProt P54646+O43741+P54619+Q9UGJ0+Q9Y478+Q13131+Q9UGI9); assay: AMP-dependent Kinase enzyme assay. An in vitro enzyme assay that detects ADP turnover that is directly proportional to AMPK activity. This uses naive AMPK that is activated during the assay with MK-8722; assay type: functional; conditions: 30 µM
# [4] = target: Sialic acid-binding Ig-like lectin 9 (Homo sapiens) (UniProt Q9Y336); assay: Hs-Siglec9 ALPHAscreen SOP 20170721; conditions: 10 µM
# Trypanosoma cruzi = assay: Trypanosoma cruzi phosphomannomutase and mannose-1-phosphate guanylyltransferase assay; assay type: functional; conditions: 10 µM
# [5] = target: T2, Arginase-2, mitochondrial (Homo sapiens) (UniProt P78540); assay: in vitro enzyme assay to detect the production of urea directly proportional to the activity of Arginase II; assay type: functional; conditions: 33.3 µM; note: in the data most compounds retested in dose-response had high values
# T2 sequence (whole entry): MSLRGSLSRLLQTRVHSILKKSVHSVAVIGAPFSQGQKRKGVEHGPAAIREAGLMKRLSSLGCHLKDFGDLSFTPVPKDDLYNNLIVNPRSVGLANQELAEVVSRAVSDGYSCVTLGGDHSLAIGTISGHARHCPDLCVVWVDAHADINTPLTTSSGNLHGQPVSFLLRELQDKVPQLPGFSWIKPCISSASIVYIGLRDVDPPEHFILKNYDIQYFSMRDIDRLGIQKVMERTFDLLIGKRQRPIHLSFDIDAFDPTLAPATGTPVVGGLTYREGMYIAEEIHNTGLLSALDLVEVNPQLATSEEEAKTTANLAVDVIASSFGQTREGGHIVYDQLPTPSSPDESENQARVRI
# [6] = target: T3, Proteasome subunit beta (Trypanosoma cruzi) (UniProt O96673); assay: Trypanosoma cruzi proteasome chymotrypsin-like activity (TcProtChymo) assay.; note: in the data most compounds retested in dose-response had high values; assay type: functional; conditions: 9.37 µM
# T3 sequence (whole entry): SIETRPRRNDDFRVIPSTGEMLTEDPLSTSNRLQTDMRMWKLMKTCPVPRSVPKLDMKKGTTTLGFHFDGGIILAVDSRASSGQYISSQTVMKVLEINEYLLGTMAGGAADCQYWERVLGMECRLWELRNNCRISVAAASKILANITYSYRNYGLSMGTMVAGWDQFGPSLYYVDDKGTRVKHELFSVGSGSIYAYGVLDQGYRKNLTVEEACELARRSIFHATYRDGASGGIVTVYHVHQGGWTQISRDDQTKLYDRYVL
# Homo sapiens = species: Homo sapiens; assay: To identify inhibition of the IFN signalling (Jak-Stat) pathway via expression of an eGFP reporter gene under the control of an IFN-stimulated response element (ISRE) containing MxA promoter.; assay type: functional; conditions: 30 µM
# [7] = target: T4, Tyrosyl-tRNA synthetase, putative (Trypanosoma cruzi (strain CL Brener)) (UniProt Q4DSP6); assay: Trypanosoma cruzi tyrosyl tRNA synthetase (TcYRS) _High Tyrosine SOP; assay type: functional; conditions: 30 µM; note: in the data most compounds retested in dose-response had high values
# T4 sequence (whole entry): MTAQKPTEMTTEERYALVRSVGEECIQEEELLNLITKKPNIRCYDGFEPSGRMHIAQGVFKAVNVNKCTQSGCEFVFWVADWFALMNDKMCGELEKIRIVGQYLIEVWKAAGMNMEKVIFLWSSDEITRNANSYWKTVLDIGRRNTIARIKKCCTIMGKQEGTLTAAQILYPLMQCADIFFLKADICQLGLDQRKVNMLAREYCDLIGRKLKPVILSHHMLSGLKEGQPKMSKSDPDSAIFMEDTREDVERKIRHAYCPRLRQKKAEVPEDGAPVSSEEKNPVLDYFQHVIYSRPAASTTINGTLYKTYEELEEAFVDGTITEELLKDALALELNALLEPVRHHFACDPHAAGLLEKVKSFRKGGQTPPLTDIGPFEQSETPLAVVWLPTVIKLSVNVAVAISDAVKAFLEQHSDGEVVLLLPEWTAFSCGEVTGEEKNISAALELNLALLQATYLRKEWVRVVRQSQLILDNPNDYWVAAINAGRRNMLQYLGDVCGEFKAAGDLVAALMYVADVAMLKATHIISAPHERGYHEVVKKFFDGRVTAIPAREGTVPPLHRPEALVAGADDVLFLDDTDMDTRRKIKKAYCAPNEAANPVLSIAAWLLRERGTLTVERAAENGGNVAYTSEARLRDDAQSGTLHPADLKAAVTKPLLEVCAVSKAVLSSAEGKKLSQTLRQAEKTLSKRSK
# [8] = target: T4, Tyrosyl-tRNA synthetase, putative (Trypanosoma cruzi (strain CL Brener)); assay: Trypanosoma cruzi tyrosyl tRNA synthetase (TcYRS) SOP; assay type: functional; conditions: 30 µM
# [9] = target: Chromo domain-containing protein 1 (Saccharomyces cerevisiae (strain ATCC 204508 / S288c) (Baker's yeast)) (UniProt P32657); assay: ScCHD-1 Enzyme Inhibition Assay; assay type: functional; conditions: 30 µM; note: in the data most compounds retested in dose-response had high values
# Chain of Chromo domain-containing protein 1 (Saccharomyces cerevisiae (strain ATCC 204508 / S288c) (Baker's yeast)) (P32657 whole entry, the tested form may be a part): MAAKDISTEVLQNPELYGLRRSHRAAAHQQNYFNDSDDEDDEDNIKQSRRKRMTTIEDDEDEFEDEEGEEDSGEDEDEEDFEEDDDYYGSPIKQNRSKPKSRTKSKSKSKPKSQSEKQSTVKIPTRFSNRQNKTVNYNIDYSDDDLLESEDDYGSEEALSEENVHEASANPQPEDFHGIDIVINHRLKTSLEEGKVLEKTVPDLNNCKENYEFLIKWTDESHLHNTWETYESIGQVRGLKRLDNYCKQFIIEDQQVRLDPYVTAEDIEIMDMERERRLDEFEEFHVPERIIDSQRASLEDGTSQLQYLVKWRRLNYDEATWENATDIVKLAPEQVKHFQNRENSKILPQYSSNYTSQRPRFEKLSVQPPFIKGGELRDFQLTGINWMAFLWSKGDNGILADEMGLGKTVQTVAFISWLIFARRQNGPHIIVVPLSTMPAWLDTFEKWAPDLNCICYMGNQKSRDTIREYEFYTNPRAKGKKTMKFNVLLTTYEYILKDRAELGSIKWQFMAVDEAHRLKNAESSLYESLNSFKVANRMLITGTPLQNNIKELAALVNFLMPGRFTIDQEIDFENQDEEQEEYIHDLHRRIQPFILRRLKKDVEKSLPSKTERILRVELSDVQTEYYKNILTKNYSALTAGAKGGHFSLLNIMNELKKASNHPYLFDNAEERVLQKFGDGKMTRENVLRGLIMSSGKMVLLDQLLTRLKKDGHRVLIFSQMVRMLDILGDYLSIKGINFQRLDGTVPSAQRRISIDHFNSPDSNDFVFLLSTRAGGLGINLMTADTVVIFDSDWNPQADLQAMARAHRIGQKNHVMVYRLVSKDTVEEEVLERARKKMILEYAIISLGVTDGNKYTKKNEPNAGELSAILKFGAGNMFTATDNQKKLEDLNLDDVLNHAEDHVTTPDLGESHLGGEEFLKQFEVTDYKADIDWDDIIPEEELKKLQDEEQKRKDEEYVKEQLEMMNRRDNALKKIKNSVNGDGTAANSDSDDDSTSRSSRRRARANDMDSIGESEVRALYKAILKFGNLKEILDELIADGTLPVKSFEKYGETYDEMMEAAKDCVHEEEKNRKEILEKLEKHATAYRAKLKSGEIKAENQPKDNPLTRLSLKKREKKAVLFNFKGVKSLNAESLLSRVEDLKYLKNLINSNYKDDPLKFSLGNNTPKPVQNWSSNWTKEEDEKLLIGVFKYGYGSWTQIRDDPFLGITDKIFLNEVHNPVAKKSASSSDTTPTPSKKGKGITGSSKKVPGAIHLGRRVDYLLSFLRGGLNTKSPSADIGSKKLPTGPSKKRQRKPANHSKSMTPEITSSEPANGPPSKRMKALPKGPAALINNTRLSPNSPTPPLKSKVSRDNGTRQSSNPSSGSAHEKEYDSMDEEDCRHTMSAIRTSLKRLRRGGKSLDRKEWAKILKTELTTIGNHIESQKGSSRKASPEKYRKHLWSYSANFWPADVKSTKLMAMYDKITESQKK
# Chain of Protein translocase subunit SecA (Escherichia coli (strain K12)) (P10408 whole entry): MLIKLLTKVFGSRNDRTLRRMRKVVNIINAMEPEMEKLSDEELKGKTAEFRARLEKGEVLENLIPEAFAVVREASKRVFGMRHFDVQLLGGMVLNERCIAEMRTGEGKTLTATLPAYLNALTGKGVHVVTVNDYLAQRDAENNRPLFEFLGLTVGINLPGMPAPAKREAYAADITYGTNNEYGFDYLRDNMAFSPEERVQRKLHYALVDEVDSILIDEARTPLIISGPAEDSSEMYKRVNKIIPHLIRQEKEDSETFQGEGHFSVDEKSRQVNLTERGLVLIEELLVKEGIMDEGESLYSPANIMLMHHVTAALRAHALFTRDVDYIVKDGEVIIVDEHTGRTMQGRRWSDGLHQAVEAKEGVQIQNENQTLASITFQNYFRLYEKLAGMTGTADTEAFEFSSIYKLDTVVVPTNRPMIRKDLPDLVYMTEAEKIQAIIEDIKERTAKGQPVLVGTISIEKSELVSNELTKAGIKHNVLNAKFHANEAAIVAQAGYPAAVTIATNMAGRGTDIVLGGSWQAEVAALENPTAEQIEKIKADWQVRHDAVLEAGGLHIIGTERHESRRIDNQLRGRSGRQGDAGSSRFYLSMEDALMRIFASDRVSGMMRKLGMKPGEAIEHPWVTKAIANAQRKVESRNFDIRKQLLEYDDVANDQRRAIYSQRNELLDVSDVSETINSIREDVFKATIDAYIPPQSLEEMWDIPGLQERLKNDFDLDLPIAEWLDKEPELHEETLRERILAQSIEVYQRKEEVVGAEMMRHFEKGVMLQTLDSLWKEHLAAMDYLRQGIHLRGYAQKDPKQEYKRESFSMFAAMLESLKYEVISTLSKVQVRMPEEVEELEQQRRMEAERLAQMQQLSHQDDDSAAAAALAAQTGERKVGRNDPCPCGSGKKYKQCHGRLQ
# Chain of Sialic acid-binding Ig-like lectin 9 (Homo sapiens) (Q9Y336 whole entry): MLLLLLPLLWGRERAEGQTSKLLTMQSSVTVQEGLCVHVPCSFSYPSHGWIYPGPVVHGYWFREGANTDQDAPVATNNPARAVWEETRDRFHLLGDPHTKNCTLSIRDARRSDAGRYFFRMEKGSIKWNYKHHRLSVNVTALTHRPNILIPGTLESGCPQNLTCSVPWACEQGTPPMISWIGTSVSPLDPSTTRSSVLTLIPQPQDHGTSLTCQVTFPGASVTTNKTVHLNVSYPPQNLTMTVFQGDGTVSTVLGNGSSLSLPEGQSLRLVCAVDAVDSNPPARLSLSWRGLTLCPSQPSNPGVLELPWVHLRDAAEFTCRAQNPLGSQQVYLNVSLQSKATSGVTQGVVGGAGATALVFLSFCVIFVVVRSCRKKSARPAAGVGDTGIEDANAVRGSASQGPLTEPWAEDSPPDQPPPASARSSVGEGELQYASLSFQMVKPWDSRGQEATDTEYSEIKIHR
Structure (SMILES),Percent Effect [1] [%],Percent Effect [2] [%],Percent Effect [3] [%],Percent Effect [4] [%],Percent Effect (Trypanosoma cruzi) [%],Percent Effect [5] [%],Percent Effect [6] [%],Percent Effect (Homo sapiens) [%],Percent Effect [7] [%],Percent Effect [8] [%],Percent Effect [9] [%]
c1ccc(-c2nnn3c2COC(CNCC2CCOCC2)C3)cc1 (configuration not stated),-4.05,8,10.9,4.62,-0.984,-1.63,0.0881,12.3,7.45,19.2,-2.25
CCN(CC)C(=O)CCNC(=O)N1CCC(c2ccccc2)C1 (configuration not stated),-1.34,0,-3.55,1.13,0.772,-4.29,0.172,15.7,0.529,4.88,0.238
O=C(C1CCOCC1)N1CCc2ncnc(-c3ccc(F)cc3)c2CC1,-1.29,2.67,4.73,2.72,-1.35,-2.33,8.89,-4.53,0,-2.5,-3.02
O=C(Cc1ccccc1F)N1CCN(C(=O)c2ccoc2)CC1,-1.97,7.89,7.43,-1.79,-2.04,-23.7,22.5,-4.65,9.57,18.2,-2.49
CCS(=O)(=O)Nc1ccc(C(=O)NCCCN2CCCC2)cc1,-2.09,13.2,2.99,-3.93,-3.8,0,19.1,-9,4.25,7.79,-4.55
c1cc(CNCc2ccc3c(c2)CCO3)cc(N2CCOCC2)n1,-6.07,5.41,-3.9,-3.3,-3.03,0.744,6.27,2.63,2.15,6.17,-4.71
Cc1nccnc1N1CCC2(CCCN(C3CCOCC3)C2=O)C1 (configuration not stated),-7.49,-2.74,0.961,-4.09,-5.56,0,-1.63,27.4,0,-3.7,0.0613
Cc1nc2ccccc2nc1CN1CCCC1c1c(C)nn(C)c1C (configuration not stated),-4.48,1.27,5.44,6.81,5.44,-1.94,2.23,3.07,5.21,17.7,-26.1
CCN1CCC(NC(=O)CN2CCCCC2Cn2cc(C)cn2)CC1 (configuration not stated),3.6,21.5,4.67,-0.101,-4.21,-11.4,15.3,14.9,1.04,-22.8,-23.6
COCCC(=O)N1CCN(CCN(C)C)c2ncccc2C1,-3.66,5.2,4.52,2.96,-0.492,-2.76,9.48,0.361,4.3,8.64,-1.22
CC1CCCN(CCNC(=O)c2ccn(-c3ccccc3)n2)C1 (configuration not stated),-0.427,18.2,2.11,-6.84,-8.05,4.63,5.07,16.5,8.74,12.2,-8.6
O=C(CN1CCC(c2cccc(F)c2)C1)NCC(F)(F)F (configuration not stated),-0.194,18.4,-1.43,-3.51,3.57,-1.15,18.1,36.1,6.37,21.9,-8.57
Cc1n[nH]c(C)c1NC(=O)CN1CCCC(CNC(=O)C(C)(C)C)C1 (configuration not stated),-2.53,2.63,0.454,5.58,-0.188,2.68,8.19,21.7,-1.47,-2.44,0.796
Cc1noc([C@H]2CC[C@@H]3[C@@H](CCN3S(C)(=O)=O)O2)n1,-6.38,2.7,1.84,-1.29,0.977,3.75,6.17,-5.62,7.92,11,-2.42
COc1cc(N2C[C@@H]3COC[C@]3(COc3ccc(C#N)cn3)C2)ncn1,-3.38,13.5,2.34,2.33,4.01,9.24,12.6,35.9,4.32,7.69,1.63
CN(Cc1ccco1)C(=O)CN1CCCC(Cn2cncn2)C1 (configuration not stated),-2.53,5.26,-6.77,10.4,3.64,2.16,15,-16.1,5.42,11.1,-6.09
CN(Cc1cnn(C)c1)C(=O)NC1CCS(=O)(=O)C1 (configuration not stated),0.0061,4.17,-12.4,-0.91,5.15,-0.442,20.5,6.03,4.21,7.69,-2.71
CO[C@@H]1CC[C@H]2[C@H]1OCCN2C(=O)c1ccc(C)o1,2.4,10.4,173,-12.1,-7.2,-11,14.1,22.1,-3.17,-1.28,-14
Cc1cc(C)n(CC2CN(Cc3nnsc3Cl)CCO2)n1 (configuration not stated),-1.37,21.1,3.21,2.78,-2.82,-4.21,14.7,-18.7,4.41,17.1,-7.75
CCc1n[nH]c(C2CN(Cc3nccn3CC)CCO2)n1 (configuration not stated),-0.0966,20.8,-2.5,-14.5,2.45,6.53,9.62,7.94,12.4,25.9,-16.2
CCn1c(=O)nc2n1C(=O)N(c1cccc(Cl)c1)C2,-5.8,6.67,-1.98,-4.32,-0.786,2.29,13.7,-10.2,8.47,15.4,-7.77
N#Cc1ccc(OCCNc2cccc(C(=O)N3CCOCC3)c2)cc1,-3.6,15.6,-1.62,14.6,6.98,-8.28,17.1,16.8,2.15,13.6,0.249

# Source: ChEMBL document CHEMBL3988442, “University of Dundee, Small-Polar-MMV Screening Library” (2021)
